Consider 1 molecule from PubChem BioAssay AID651910 (Vanderbilt Specialized Chemistry Center, 2012).

The experiment has as its target Polyamine deacetylase HDAC10 (Homo sapiens) (UniProt Q969S8). The experiment is described as follows: inhibitors of recombinant human HDAC10 – biochemical, selectivity assay for E-cadherin restoration project, profiling panel (AID 651910).

Active and inactive are the calls of the source. No rule for the calls is given here.

Chain of Polyamine deacetylase HDAC10 (Homo sapiens) (Q969S8 whole entry, looked up): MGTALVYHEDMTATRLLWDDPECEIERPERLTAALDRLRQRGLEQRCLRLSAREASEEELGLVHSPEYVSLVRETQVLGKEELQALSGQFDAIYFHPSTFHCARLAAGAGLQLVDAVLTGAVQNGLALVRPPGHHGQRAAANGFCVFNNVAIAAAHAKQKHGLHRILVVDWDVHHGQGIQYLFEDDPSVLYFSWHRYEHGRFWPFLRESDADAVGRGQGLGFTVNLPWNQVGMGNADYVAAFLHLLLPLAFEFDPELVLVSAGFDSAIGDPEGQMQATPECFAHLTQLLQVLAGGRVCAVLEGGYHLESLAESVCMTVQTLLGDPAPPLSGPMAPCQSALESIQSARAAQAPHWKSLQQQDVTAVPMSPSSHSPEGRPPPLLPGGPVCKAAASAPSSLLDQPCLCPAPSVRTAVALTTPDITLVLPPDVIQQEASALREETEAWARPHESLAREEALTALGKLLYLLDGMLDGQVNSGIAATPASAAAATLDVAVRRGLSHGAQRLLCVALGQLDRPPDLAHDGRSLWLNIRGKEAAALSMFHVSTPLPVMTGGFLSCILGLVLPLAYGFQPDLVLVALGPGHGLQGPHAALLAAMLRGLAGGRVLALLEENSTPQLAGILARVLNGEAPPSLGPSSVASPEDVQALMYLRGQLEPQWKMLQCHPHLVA

As for `O=C(NCCCNC(=O)c1ccc[nH]c1=O)c1cc(-c2ccccc2)on1`, the result was inactive.
